The record followed here is ChEMBL document CHEMBL3988442, “University of Dundee, Small-Polar-MMV Screening Library” (2021).

For some of these results: Results with a measured potency or affinity are listed apart.

Common to all, as to set-up: scale not given: direction of the effect not stated beside the values
Test [1] addresses Protein translocase subunit SecA (Escherichia coli (strain K12)) (UniProt P10408). Put plainly: Assay to Identify E. coli SecA ATPase Inhibitors. Type of test: functional. To be noted: 30 µM.
The target of test [2] is T1, Ubiquitin-activating enzyme e1, putative (Leishmania donovani (strain BPK282A1)) (UniProt E9BSI1).
T1 sequence (whole entry): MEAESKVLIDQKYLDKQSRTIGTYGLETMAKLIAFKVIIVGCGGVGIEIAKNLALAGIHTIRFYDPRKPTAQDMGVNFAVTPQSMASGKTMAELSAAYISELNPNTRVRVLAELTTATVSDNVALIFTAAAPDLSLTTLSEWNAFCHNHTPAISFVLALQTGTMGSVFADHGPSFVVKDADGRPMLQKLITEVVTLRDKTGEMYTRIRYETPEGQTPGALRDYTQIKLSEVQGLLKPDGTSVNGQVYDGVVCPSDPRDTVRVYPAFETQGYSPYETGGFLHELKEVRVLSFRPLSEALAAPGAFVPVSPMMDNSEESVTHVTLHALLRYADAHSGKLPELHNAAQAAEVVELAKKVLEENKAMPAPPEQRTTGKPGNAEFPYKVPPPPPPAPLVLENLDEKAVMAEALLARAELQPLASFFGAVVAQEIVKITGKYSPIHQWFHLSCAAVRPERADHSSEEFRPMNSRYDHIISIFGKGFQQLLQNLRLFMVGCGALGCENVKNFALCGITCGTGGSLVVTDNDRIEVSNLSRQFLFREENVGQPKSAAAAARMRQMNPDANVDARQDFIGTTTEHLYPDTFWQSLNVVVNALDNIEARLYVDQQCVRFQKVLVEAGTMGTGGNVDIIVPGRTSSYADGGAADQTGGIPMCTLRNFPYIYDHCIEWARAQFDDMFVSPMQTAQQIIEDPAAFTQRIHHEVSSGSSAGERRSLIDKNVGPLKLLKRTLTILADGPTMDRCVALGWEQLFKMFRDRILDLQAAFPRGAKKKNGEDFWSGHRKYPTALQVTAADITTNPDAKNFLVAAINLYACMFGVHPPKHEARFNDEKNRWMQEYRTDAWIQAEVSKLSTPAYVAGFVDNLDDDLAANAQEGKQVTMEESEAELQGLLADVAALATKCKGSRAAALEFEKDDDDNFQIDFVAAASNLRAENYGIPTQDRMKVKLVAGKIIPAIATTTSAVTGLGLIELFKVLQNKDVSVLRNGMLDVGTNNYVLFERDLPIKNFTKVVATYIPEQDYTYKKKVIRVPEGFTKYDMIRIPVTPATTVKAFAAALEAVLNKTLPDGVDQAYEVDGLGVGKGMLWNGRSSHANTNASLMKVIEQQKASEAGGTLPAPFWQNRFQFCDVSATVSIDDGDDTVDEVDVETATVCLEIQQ
Nature of the test: Leishmania donovani Ubiquitin Activating Enzyme (LdE1). Type of test: functional. To be noted: 30 µM.

In test [3] the target is AMP-activated protein kinase, AMPK (Homo sapiens) (UniProt P54646+O43741+P54619+Q9UGJ0+Q9Y478+Q13131+Q9UGI9). Put plainly: AMP-dependent Kinase enzyme assay. An in vitro enzyme assay that detects ADP turnover that is directly proportional to AMPK activity. This uses naive AMPK that is activated during the assay with MK-8722. Type of test: functional. The note with it: 30 µM.

For test [4], the target named is Sialic acid-binding Ig-like lectin 9 (Homo sapiens) (UniProt Q9Y336). Put plainly: Hs-Siglec9 ALPHAscreen SOP 20170721. The note with it: 10 µM. A general note: In Alpha technology, singlet oxygen from a donor bead excites a nearby acceptor bead.
The next test relates to Trypanosoma cruzi. Put plainly: Trypanosoma cruzi phosphomannomutase and mannose-1-phosphate guanylyltransferase assay. Type of test: functional. To be noted: 10 µM.
Test [5] addresses T2, Arginase-2, mitochondrial (Homo sapiens) (UniProt P78540).
T2 sequence (whole entry): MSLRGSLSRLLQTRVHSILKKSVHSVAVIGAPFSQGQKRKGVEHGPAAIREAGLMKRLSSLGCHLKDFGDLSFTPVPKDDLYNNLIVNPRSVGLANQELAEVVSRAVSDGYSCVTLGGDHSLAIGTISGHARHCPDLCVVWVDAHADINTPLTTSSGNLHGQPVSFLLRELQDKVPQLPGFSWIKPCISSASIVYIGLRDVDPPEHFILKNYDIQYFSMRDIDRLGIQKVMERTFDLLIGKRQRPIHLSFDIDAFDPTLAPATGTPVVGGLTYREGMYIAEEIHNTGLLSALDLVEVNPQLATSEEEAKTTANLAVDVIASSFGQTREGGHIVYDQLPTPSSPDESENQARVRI
Nature of the test: in vitro enzyme assay to detect the production of urea directly proportional to the activity of Arginase II. Also: in the data most compounds retested in dose-response had high values. Type of test: functional. To be noted: 33.3 µM.

The target in test [6] is T3, Proteasome subunit beta (Trypanosoma cruzi) (UniProt O96673).
T3 sequence (whole entry): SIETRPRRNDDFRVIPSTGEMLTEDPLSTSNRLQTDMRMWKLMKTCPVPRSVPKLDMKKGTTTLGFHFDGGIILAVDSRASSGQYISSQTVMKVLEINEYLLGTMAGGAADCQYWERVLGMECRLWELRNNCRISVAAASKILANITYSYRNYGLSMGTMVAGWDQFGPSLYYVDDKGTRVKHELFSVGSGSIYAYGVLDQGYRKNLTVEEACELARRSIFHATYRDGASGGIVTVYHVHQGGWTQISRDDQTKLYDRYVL
Nature of the test: Trypanosoma cruzi proteasome chymotrypsin-like activity (TcProtChymo) assay. Also: in the data most compounds retested in dose-response had high values. Type of test: functional. To be noted: 9.37 µM.

For another test, the species on record is Homo sapiens. Put plainly: To identify inhibition of the IFN signalling (Jak-Stat) pathway via expression of an eGFP reporter gene under the control of an IFN-stimulated response element (ISRE) containing MxA promoter. Type of test: functional. To be noted: 30 µM.
For test [7], the target named is T4, Tyrosyl-tRNA synthetase, putative (Trypanosoma cruzi (strain CL Brener)) (UniProt Q4DSP6).
T4 sequence (whole entry): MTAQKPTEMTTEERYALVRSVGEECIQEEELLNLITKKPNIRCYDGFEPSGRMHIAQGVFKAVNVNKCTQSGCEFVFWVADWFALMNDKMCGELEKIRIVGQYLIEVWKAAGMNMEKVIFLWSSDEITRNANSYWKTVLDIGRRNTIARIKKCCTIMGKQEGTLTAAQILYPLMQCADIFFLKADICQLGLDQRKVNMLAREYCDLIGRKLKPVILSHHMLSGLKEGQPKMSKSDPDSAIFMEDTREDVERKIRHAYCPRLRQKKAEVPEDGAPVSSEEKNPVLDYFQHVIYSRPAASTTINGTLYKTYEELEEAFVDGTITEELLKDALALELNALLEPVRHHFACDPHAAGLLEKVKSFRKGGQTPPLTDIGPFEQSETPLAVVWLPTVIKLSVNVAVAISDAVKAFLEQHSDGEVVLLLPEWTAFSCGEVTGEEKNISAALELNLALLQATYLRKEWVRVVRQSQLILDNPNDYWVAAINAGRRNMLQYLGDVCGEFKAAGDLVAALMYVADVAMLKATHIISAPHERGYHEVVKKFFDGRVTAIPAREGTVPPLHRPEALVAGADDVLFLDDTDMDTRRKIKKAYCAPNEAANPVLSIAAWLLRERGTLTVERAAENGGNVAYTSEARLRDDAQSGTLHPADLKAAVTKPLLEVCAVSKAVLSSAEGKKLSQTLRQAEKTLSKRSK
Nature of the test: Trypanosoma cruzi tyrosyl tRNA synthetase (TcYRS) _High Tyrosine SOP. Also: in the data most compounds retested in dose-response had high values. To be noted: 30 µM. Type of test: functional.

For test [8], the target named is T4, Tyrosyl-tRNA synthetase, putative (Trypanosoma cruzi (strain CL Brener)). Nature of the test: Trypanosoma cruzi tyrosyl tRNA synthetase (TcYRS) SOP. Type of test: functional. The note with it: 30 µM.
Test [9] addresses Chromo domain-containing protein 1 (Saccharomyces cerevisiae (strain ATCC 204508 / S288c) (Baker's yeast)) (UniProt P32657). Nature of the test: ScCHD-1 Enzyme Inhibition Assay. Also: in the data most compounds retested in dose-response had high values. Type of test: functional. The note with it: 30 µM.

Sequence of Protein translocase subunit SecA (Escherichia coli (strain K12)) (P10408 whole entry): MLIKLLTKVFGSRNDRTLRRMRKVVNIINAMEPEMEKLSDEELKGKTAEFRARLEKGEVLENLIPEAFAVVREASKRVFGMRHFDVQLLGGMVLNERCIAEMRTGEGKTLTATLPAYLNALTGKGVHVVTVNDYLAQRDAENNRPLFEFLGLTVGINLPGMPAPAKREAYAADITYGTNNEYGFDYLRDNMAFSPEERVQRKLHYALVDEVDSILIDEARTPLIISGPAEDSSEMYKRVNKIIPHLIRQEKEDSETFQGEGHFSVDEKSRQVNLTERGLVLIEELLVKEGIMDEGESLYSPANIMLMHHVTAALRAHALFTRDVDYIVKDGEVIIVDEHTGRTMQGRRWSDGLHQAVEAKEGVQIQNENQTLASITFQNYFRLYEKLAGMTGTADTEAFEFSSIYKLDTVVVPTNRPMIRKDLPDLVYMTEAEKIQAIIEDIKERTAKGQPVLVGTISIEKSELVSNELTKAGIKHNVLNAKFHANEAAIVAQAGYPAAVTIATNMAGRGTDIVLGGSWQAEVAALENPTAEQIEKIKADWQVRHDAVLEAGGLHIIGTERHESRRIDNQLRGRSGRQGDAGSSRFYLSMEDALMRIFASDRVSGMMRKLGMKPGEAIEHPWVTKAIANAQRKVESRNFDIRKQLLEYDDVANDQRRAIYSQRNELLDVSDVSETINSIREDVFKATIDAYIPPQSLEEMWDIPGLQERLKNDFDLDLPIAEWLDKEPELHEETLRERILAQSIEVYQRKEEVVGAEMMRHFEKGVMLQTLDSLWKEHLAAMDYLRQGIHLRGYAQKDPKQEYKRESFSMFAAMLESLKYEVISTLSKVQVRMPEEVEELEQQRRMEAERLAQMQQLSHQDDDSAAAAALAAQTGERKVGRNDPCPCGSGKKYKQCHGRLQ
Sequence of Chromo domain-containing protein 1 (Saccharomyces cerevisiae (strain ATCC 204508 / S288c) (Baker's yeast)) (P32657 whole entry, the tested form may be a part): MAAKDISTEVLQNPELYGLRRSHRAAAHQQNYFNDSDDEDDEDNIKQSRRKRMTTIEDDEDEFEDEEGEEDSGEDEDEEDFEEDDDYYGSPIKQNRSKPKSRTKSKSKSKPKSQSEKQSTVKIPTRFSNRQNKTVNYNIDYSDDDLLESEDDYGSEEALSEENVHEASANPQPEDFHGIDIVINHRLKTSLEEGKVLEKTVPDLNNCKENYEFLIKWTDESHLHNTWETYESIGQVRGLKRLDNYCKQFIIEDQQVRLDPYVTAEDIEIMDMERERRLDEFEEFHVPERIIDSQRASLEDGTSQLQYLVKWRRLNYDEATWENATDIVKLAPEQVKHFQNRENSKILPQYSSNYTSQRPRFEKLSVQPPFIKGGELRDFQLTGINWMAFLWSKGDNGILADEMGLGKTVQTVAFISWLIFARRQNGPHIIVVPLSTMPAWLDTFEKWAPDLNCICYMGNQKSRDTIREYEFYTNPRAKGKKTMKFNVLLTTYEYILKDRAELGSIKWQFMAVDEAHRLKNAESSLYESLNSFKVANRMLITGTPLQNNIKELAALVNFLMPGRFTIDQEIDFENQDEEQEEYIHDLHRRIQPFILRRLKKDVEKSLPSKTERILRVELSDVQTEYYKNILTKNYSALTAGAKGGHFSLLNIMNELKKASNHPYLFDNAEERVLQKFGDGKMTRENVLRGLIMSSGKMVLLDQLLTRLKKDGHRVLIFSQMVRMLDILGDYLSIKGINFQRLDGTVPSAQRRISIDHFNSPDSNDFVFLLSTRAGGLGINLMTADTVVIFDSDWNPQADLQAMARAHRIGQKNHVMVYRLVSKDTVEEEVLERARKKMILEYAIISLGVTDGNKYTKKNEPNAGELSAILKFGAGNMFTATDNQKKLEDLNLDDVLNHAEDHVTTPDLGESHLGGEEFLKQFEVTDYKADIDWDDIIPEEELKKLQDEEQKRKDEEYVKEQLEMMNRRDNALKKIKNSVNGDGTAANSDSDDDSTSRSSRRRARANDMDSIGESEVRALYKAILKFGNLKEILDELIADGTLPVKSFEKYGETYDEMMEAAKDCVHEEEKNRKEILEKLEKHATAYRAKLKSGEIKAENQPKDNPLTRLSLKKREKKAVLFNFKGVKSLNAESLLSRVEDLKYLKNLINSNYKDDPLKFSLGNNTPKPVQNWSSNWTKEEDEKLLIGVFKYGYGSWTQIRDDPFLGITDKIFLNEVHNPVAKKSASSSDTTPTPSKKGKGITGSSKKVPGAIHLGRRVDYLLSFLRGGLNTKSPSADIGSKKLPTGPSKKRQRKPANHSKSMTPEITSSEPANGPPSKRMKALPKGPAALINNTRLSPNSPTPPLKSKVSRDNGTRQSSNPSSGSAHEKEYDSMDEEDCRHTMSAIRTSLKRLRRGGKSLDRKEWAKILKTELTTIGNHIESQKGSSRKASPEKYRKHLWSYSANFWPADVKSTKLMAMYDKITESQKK
Sequence of Sialic acid-binding Ig-like lectin 9 (Homo sapiens) (Q9Y336 whole entry): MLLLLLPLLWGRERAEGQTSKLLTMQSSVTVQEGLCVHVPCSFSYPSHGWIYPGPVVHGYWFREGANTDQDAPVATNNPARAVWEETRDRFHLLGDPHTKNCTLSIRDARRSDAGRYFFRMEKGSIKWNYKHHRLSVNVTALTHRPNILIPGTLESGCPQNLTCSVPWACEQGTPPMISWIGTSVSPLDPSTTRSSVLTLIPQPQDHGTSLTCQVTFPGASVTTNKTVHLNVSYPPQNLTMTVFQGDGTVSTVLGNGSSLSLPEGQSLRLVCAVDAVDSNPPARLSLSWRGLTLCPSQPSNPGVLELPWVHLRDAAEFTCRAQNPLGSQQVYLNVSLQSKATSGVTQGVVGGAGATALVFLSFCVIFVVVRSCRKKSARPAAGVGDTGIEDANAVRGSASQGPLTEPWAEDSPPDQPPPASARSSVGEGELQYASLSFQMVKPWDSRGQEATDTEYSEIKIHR

`CCCSCC(=O)Nc1ncn(CC(=O)NCc2ccccc2)n1`: the Percent Effect in [1] is -2.05%; in test [2], 8%; in test [3], -1.58%; in [4] it was 7.45%; in the test with Trypanosoma cruzi, 3.6%; in test [5], 13.5%. Also, the Percent Effect in test [6] is 12.9%; in the test listed under Homo sapiens, 4.31%; in [7] it was 6.01%; in [8], 16.1%; in test [9], -6.22%.
`Cc1ccccc1CC1(CO)CCCN(c2ncccc2C#N)C1` (stereo not drawn): the Percent Effect in test [1] is -2.63%; in test [2], 0%; in test [3] it was 3.1%; in [4] it was 0.621%; in the test with Trypanosoma cruzi, -5.21%; in test [5], 1.43%. The Percent Effect is 17.1% in test [6]; 27.8% in the test listed under Homo sapiens; 3.7% in test [7]; 7.32% in [8]; -1.78% in [9].
As to `Cc1nn(CC(C)C)c(N(C)C)c1CNCc1cccc2c1OCO2`, the Percent Effect in [1] is 3.79%; in test [2], 13.5%; in test [3], -13.1%; in test [4], -3.94%; in the test with Trypanosoma cruzi, -8.02%; in [5], -12%. Besides, the Percent Effect in [6] was 16.9%; in the test filed under Homo sapiens, 13.9%; in test [7], 7.39%; in test [8], 11.1%; in test [9], -4.83%.
In the case of `CN1CCC(Oc2ccc(NC(=O)c3ccccc3Br)cc2)CC1`, the Percent Effect in [1] is -0.903%; in test [2] it was -2.6%; in test [3], 0.999%; in [4] it was 7.1%; in the test with Trypanosoma cruzi it was 6%; in test [5] it was -4.14%. Besides, the Percent Effect in test [6] is 10.8%; in the test filed under Homo sapiens, 7.69%; in test [7], 1.07%; in test [8], 3.7%; in test [9] it was -4.57%.
Regarding `O=C(NCCc1ccccn1)C1=NN(c2ccccc2)C(=O)CN1`, the Percent Effect is 0.741% in test [1]; 15.2% in test [2]; 0.826% in [3]; -11.6% in [4]; -9.16% in the test with Trypanosoma cruzi; 6.08% in test [5]. Moreover, the Percent Effect in [6] is 4.83%; in the test listed under Homo sapiens, 11.7%; in test [7], 2.46%; in test [8], 13.9%; in test [9], -1.69%.
In the case of `Cc1ccc(NC2CCN(C(=O)CC3CCCO3)CC2)nn1` (stereo not drawn), the Percent Effect was -3.13% in test [1]; -5.41% in [2]; -10.4% in test [3]; 8.84% in test [4]; -2.17% in the test on Trypanosoma cruzi; 2% in [5]. For the same compound, the Percent Effect in [6] is 1.8%; in the test filed under Homo sapiens, 5.87%; in test [7] it was 1.48%; in test [8], -8.64%; in test [9], 0.857%.
For the compound `Cc1noc([C@@]23CCO[C@@H]2CCN(CC2CCOCC2)C3)n1`, the Percent Effect in test [1] was 2.95%; in [2], 8%; in test [3], 7.01%; in [4], 4.21%; with Trypanosoma cruzi it was -6.76%; in [5], -51.4%. The Percent Effect was 9.91% in test [6]; 2.92% in the test filed under Homo sapiens; 8.33% in test [7]; 20% in test [8]; -7.02% in [9].
With `COc1ccccc1CCNC(=O)CN1CCCC1c1noc(C)n1` (stereo not drawn), the Percent Effect is -1.65% in test [1]; 2.63% in test [2]; 3.18% in test [3]; 11.8% in test [4]; -1.69% in the test on Trypanosoma cruzi; 1.53% in test [5]. The Percent Effect in [6] was 12.9%; in the test listed under Homo sapiens, 5.32%; in test [7], 4.41%; in [8], 17.1%; in test [9], -5.97%.
